{"source": "PubChem BioAssay (NCATS)", "note": "Records with an inconclusive call do not appear. The source made the active and inactive calls. Calls follow the shape of the dose curve; as a rule, active = well fitted curve in the direction sought with a large enough effect; inconclusive = small, poorly fitted or top-dose-only effect, or another doubt; inactive = no such curve, though single readings can be large or run the other way.", "data": [{"target": "Protein phosphatase 1D (Homo sapiens) (UniProt O15297)", "sequence (O15297 whole entry, looked up)": "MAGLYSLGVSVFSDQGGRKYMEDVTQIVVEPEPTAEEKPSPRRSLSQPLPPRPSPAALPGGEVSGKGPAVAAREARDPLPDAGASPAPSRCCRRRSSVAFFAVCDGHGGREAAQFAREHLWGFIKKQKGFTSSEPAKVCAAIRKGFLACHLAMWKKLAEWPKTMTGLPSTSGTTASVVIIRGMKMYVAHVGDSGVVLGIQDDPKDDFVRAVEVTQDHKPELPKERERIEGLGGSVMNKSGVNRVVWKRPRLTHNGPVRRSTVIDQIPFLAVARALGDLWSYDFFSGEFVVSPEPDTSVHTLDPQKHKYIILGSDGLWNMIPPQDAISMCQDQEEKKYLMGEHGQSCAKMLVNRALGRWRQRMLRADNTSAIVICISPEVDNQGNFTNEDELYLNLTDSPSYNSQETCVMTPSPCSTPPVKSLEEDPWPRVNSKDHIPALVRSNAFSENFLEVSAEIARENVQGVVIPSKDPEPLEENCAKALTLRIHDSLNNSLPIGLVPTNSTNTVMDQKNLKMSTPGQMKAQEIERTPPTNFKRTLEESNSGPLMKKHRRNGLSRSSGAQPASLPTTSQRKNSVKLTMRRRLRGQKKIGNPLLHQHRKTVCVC", "assay": "Rhodamine-PBP qHTS Assay for Modulators of WT P53-Induced Phosphatase 1 (WIP1) (AID 1347425); also: % of control where 0% means no effect", "settings": "recombinant WIP1, Rhodamine-PBP phosphate fluorescence, real-time; series mostly up to 57.5 µM; activity change, negative = inhibition: at the top concentration", "outline": "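The read-out is the change in Rhodamine-PBP fluorescence (f1 - f0, ex 525/em 598 nm) as Pi is released, read each minute for 11 min. Final reaction: 5 nM WIP1, 10 uM phosphopeptide VEPPL-pS-QETFS, 10 uM Rh-PBP, 50 mM Tris-HCl pH 7.5, 30 mM MgCl2. Compound was preincubated with enzyme for 1 hour at room temperature.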", "values": [{"smiles": "FC1(F)C(F)(F)C(F)(F)C2(F)C(F)(F)C(F)(F)C(F)(F)C(F)(F)C2(F)C1(F)F", "note": "(stereo unspecified)", "activity change, negative = inhibition": "4.41% (inactive)"}, {"smiles": "COc1cc(N)c(Cl)cc1C(=O)NC1CCN(Cc2ccccc2)CC1", "activity change, negative = inhibition": "9.81% (inactive)"}, {"smiles": "C[N+]1(C)CCC(=C(c2ccccc2)c2ccccc2)CC1", "activity change, negative = inhibition": "2.84% (inactive)"}, {"smiles": "OCc1ccccn1", "activity change, negative = inhibition": "-16.4% (inactive)"}, {"smiles": "CN1CCN(c2cc3c(cc2F)c(=O)c(C(=O)O)cn3-c2ccc(F)cc2)CC1", "activity change, negative = inhibition": "3.09% (inactive)"}, {"smiles": "O=C(Nc1cccc(C2=NCCN2)c1)Nc1cccc(C2=NCCN2)c1", "activity change, negative = inhibition": "2.94% [at 23.8 µM] (inactive)"}, {"smiles": "NC(=S)N/N=C/c1cccnc1", "activity change, negative = inhibition": "8.87% (inactive)"}, {"smiles": "CO[C@]12C[C@@H](COC(=O)c3cncc(Br)c3)CN(C)[C@@H]1Cc1cn(C)c3cccc2c13", "activity change, negative = inhibition": "19.3% (inactive)"}, {"smiles": "COc1cc(C)nc(-n2nc(C)cc2OC)n1", "activity change, negative = inhibition": "9.04% (inactive)"}, {"smiles": "N#CCC(=O)NN", "activity change, negative = inhibition": "9.35% (inactive)"}, {"smiles": "CCCN(CCC)S(=O)(=O)c1ccc(C(=O)O)cc1", "activity change, negative = inhibition": "6.78% (inactive)"}, {"smiles": "CCOc1cc(OCC)c(C(=O)CCC(=O)O)cc1OCC", "activity change, negative = inhibition": "12.1% (inactive)"}, {"smiles": "O=[N+]([O-])c1ccc(/C=N\\O)o1", "activity change, negative = inhibition": "0.538% (inactive)"}, {"smiles": "O=C(CCN1CCN2CCCC2C1)N1c2ccccc2Sc2ccc(Cl)cc21", "note": "(stereo unspecified)", "activity change, negative = inhibition": "9.35% [at 23.8 µM] (inactive)"}, {"smiles": "CC(C(=O)O)c1cccc(Oc2ccccc2)c1", "note": "(stereo unspecified)", "activity change, negative = inhibition": "-7.86% (inactive)"}, {"smiles": "CCCCCCCCCCCCCC(=O)OC(C)C", "activity change, negative = inhibition": "5.13% (inactive)"}, {"smiles": "COc1ccc(-c2cc(C(F)F)nn2-c2ccc(S(N)(=O)=O)cc2)cc1F", "activity change, negative = inhibition": "25% (inactive)"}, {"smiles": "NS(=O)(=O)c1cc(C(=O)O)cc(N2CCCC2)c1Oc1ccccc1", "activity change, negative = inhibition": "1.04% (inactive)"}, {"smiles": "O=C(O)c1ccc(S(=O)(=O)N(Cl)Cl)cc1", "activity change, negative = inhibition": "-6.57% (inactive)"}, {"smiles": "CC(C)n1c(/C=C/[C@@H](O)C[C@@H](O)CC(=O)O)c(-c2ccc(F)cc2)c2ccccc21", "activity change, negative = inhibition": "-21.8% (inactive)"}, {"smiles": "Cc1cccc(C)c1NC(=O)CN1CCCC1", "activity change, negative = inhibition": "11.7% (inactive)"}, {"smiles": "CCCCCCCC/C=C\\CCCCCCCCN", "activity change, negative = inhibition": "17.8% (inactive)"}, {"smiles": "CCCCN1C[C@H](O)[C@@H](O)[C@H](O)[C@H]1CO", "activity change, negative = inhibition": "-11.9% (inactive)"}, {"smiles": "COP(=O)(OC)OC(c1ccc(Cl)cc1)P(=O)(OC)OC", "note": "(stereo unspecified)", "activity change, negative = inhibition": "15.2% (inactive)"}, {"smiles": "CCN(CC)CCOC(=O)C(Cc1cccc2ccccc12)CC1CCCO1", "note": "(stereo unspecified)", "activity change, negative = inhibition": "16.4% (inactive)"}, {"smiles": "O=C(O)P(=O)(O)O", "activity change, negative = inhibition": "-3.12% (inactive)"}, {"smiles": "CC(=C(CCOC(=O)C(C)C)SSC(CCOC(=O)C(C)C)=C(C)N(C=O)Cc1cnc(C)nc1N)N(C=O)Cc1cnc(C)nc1N", "activity change, negative = inhibition": "11% (inactive)"}, {"smiles": "CN1CCc2cccc3c2[C@H]1Cc1ccc(O)c(O)c1-3", "activity change, negative = inhibition": "8.42% (inactive)"}, {"smiles": "NCc1ccccc1Sc1ccccc1CO", "activity change, negative = inhibition": "-0.682% (inactive)"}, {"smiles": "C[C@H]1[C@H]2CC[C@H]3[C@@H]4CC=C5C[C@@H](N(C)C)CC[C@]5(C)[C@H]4CC[C@]23CN1C", "activity change, negative = inhibition": "1% (inactive)"}, {"smiles": "CCN1CCCC(OC(=O)C(c2ccccc2)c2ccccc2)C1", "note": "(stereo unspecified)", "activity change, negative = inhibition": "5.06% (inactive)"}, {"smiles": "CCCc1ncc(C[n+]2ccccc2C)c(N)n1", "activity change, negative = inhibition": "0.386% (inactive)"}, {"smiles": "CN(C)CCC[C@@]1(c2ccc(F)cc2)OCc2cc(C#N)ccc21", "activity change, negative = inhibition": "8.29% (inactive)"}, {"smiles": "COc1cc(C(=O)NCc2ccc(OCCN(C)C)cc2)cc(OC)c1OC", "activity change, negative = inhibition": "-8.11% (inactive)"}, {"smiles": "CCOc1ccccc1OCCN[C@H](C)Cc1ccc(OC)c(S(N)(=O)=O)c1", "activity change, negative = inhibition": "17% (inactive)"}, {"smiles": "Nc1ccc(C(=O)NCC(=O)O)cc1", "activity change, negative = inhibition": "-23.4% (inactive)"}]}]}
